Screening results from PubChem BioAssay.
FadD28 FP inh: inhibitors of FadD28 bisubstrate probe binding, primary screen, biochemical, fluorescence polarization, single point; Mycobacterium tuberculosis FadD28 fatty-acid-AMP ligase; inhibition, % at 12.5 µM; actives 0.22% (n = 360,000); in the data active = inhibition above about 8.5%, passing the limit was not always enough
RecA splice inh: Mtb RecA intein splicing inhibitors, primary screen, biochemical, fluorescence, HTS. inhibition, % (test concentration not listed). cell-free RecA intein splicing. actives 0.75% (n = 290,000). Protein RecA (Mycobacterium tuberculosis (strain ATCC 25618 / H37Rv)), P9WHJ3; in the data active = inhibition above about 30%
Rv3671c protease: Rv3671c serine protease inhibitors, primary screen, biochemical, fluorescence polarization, M. tuberculosis H37Rv; inhibition, % at 5.96 µM; actives 0.048% (n = 320,000); AID 2606, 2010; in the data active = inhibition above about 38%;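 also: extracellular domain of Rv3671c used as enzyme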
PrP 5UTR inh: inhibition of PrP 5' UTR reporter expression; AID 488862, 2010; inhibition, % (concentration not given with the values); cell-based PrP 5' UTR mRNA reporter, plate reader; actives 0.35% (n = 340,000); in the data active = inhibition above about 52%
Mtb UGM inh: M. tuberculosis UGM enzyme inhibitors, primary screen, biochemical, fluorescence polarization, single point; UDP-galactopyranose mutase (Mycobacterium tuberculosis (strain ATCC 25618 / H37Rv)), …; purified UGM, fluorescence polarization probe displacement; inhibition, % at 10 µM; actives 0.06% (n = 320,000); AID 504406, 2011; in the data active = inhibition above about 10%, passing the limit was not always enough
Target sequence (P9WIQ1 whole entry, looked up): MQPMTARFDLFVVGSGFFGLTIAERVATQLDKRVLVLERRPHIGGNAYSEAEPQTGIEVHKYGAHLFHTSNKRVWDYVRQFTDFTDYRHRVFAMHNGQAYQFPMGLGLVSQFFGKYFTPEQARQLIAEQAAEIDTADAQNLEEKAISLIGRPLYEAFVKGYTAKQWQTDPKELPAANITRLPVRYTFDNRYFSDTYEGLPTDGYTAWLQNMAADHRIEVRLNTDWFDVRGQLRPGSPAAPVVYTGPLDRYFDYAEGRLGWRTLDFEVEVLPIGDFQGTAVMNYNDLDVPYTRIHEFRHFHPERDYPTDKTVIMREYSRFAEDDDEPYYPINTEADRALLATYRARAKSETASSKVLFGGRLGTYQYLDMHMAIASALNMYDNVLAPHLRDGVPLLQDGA
BJeLR lethal: MLPCN primary cell-based screen for lethality selective to Ras in HRASV12 cells; BJeLR (HRASV12) viability, CellTiter-Glo ATP luminescence, 48 h; inhibition, % (test concentration not listed); actives 0.17% (n = 300,000); AID 1554, 2009; in the data active = inhibition above about 50%
Each line names hits and unclear results; the compound was inactive in the other large screens. Hits are enriched below; roughly 1.3% of the tested compounds scored in any of these assays.

Cc1noc(C)c1S(=O)(=O)NC(=O)C1(C)CCN1C(=O)C1(c2ccc(Cl)cc2)CC1 (configuration not stated)	none (no result: RecA splice inh, Rv3671c protease, PrP 5UTR inh, Mtb UGM inh, BJeLR lethal)
O=C(O)c1ccc(N/N=C/c2cn(Cc3ccccc3F)c3ccccc23)cc1	FadD28 FP inh 13
COc1cc(/C=C/c2cc[n+](C)cc2)ccc1OCC(=O)Nc1ccc(Cl)c(Cl)c1	RecA splice inh 40.4
COc1ccc(C2=Nn3c(nnc3-c3ccncc3)SC2)cc1OC	none
CNC(=O)c1cc(C(=O)c2ccccc2Br)c[nH]1	none
O=c1oc(-c2ccc(O)c(O)c2)cc2cccc(O)c12	none (no result: RecA splice inh, Mtb UGM inh, BJeLR lethal)
O=C1NC(=Nc2ccccc2Cl)S/C1=C\c1cccc([N+](=O)[O-])c1O	FadD28 FP inh 21.4
CCCS(=O)(=O)c1ncc(Cl)c(C(=O)Nc2ccc(S(=O)(=O)Nc3ncccn3)cc2)n1	none
N#CC1=C(N)Oc2cc(O)ccc2C1c1cccs1 (configuration not stated)	none
CN[C@H]1CCc2cc(OC)c(OC)c(OC)c2-c2ccc(N(C)CC(OC)OC)c(=O)cc21	BJeLR lethal 52.6 (no result: PrP 5UTR inh)
COC(=O)c1cc(NC(=O)/C=C/c2ccc3c(c2)OCO3)cc(C(=O)OC)c1	none
CCOC(=O)/C(C#N)=C\c1cccnc1	none
CCn1cc(CN2CCC(C(=O)Nc3ccc(Oc4cccnc4)cc3)CC2)c(C)n1	FadD28 FP inh 13.3 (no result: RecA splice inh)
Cn1ccnc1C(O)c1ccccc1 (configuration not stated)	none
Cc1cc(C)nc(N/N=C/C(Cl)=C/c2ccccc2)n1	none
CCOc1ccc(N=Cc2c(C)[nH]n(-c3nc4ccccc4[nH]3)c2=O)cc1	BJeLR lethal 64.9
COc1ccc(/C=C2\C(=O)N(c3c(Cl)cc(Cl)cc3Cl)N=C2NC(=O)c2cccc([N+](=O)[O-])c2)cc1	FadD28 FP inh 8.4 (no result: RecA splice inh, BJeLR lethal)
O=[N+]([O-])c1ccccc1-c1ccc(/C=N/n2cnnc2)o1	none (no result: PrP 5UTR inh)
N#CC1=C(N)Oc2n[nH]c(-c3ccccc3)c2C12C(=O)Nc1ccccc12 (configuration not stated)	none
O=C(NCC1CCCO1)c1cccc2c1C(=O)c1ccc(N3CCC(Cc4ccccc4)CC3)cc1S2(=O)=O (configuration not stated)	Mtb UGM inh 19.0 (no result: RecA splice inh, BJeLR lethal)
CCOC(=O)c1ccc(NC(=O)c2nc(S(=O)(=O)Cc3ccccc3)ncc2Cl)cc1	none
COc1ccc(C=NNc2ccc(S(=O)(=O)Nc3ccccc3C(=O)O)cc2[N+](=O)[O-])c(OC)c1	FadD28 FP inh 31.7 (no result: RecA splice inh, BJeLR lethal)
C/C(CC(=O)Nc1cc(Cl)ccc1Cl)=N\NC(=O)COc1cccc(C)c1	none
CCCS(=O)(=O)NC(=O)C1(C)CCN(C(=O)c2ccc(C(F)(F)F)cc2)C1 (configuration not stated)	none (no result: RecA splice inh, Rv3671c protease, PrP 5UTR inh, Mtb UGM inh, BJeLR lethal)
CSC(=NS(=O)(=O)c1ccc(N)cc1)NS(=O)(=O)c1cccs1	FadD28 FP inh 17.2 (no result: RecA splice inh, Rv3671c protease, Mtb UGM inh, BJeLR lethal)
CC(=O)Nc1ccc(S(=O)(=O)N[C@@H](C)C(=O)OCC(=O)Nc2ccc3c(c2)OCCO3)cc1	none (no result: RecA splice inh, Rv3671c protease, Mtb UGM inh, BJeLR lethal)
COc1ccc(CCNc2oc(-c3ccc(OC)c(OC)c3)nc2C#N)cc1	FadD28 FP inh 12
c1ccc(N=NC2=NN(c3ccccc3)CS2)cc1	none (no result: RecA splice inh, Rv3671c protease, PrP 5UTR inh, Mtb UGM inh, BJeLR lethal)
Cc1ccc2c(c1)-c1c(ssc1=S)C(C)(C)N2C(=O)CSC1=NCCS1	RecA splice inh 30.1
CCN(CC)CCCNC(=O)c1cc(Sc2nnc(C)s2)nc2ccccc12	Mtb UGM inh 25
COc1ccc(NC(=O)CNc2ccccc2N2CCCC2=O)cc1S(=O)(=O)N1CCOCC1	FadD28 FP inh 10 (no result: RecA splice inh, BJeLR lethal)
CC(=O)Nc1cccc(NC(C)=O)n1	none
Cc1ccc(C2=NC(=O)/C(=C/c3cc(O)c(O)c(Br)c3)S2)cc1	FadD28 FP inh 8.2 (no result: RecA splice inh, Rv3671c protease, Mtb UGM inh, BJeLR lethal)
O=C1NN(c2ccc(F)c(Cl)c2)C(=O)/C1=C\c1cccc(OC(=O)c2cccs2)c1	FadD28 FP inh 26
C=CCn1cc(CN2CCC(C(=O)Nc3ccc(Oc4cccnc4)cc3)CC2)c(C)n1	FadD28 FP inh 15.6
O=C(/C=C/c1ccc2c(c1)OCO2)c1c(O)n(CCc2ccccc2)c(=O)[nH]c1=O	Mtb UGM inh 25.7 (no result: PrP 5UTR inh)
